# Bioassay records (PubChem)
# TSG101-PTAP inh – blocks PTAP/TSG101 interaction to inhibit HIV-1 budding; Fluorescence polarization, FITC-PTAP peptide / Tsg101 binding; Potency, µM (top dose mostly 115 µM), for the others: top-dose activity change, negative = inhibition, actives largely listed as inhibitors; 340,000 tested, under 10 active; AID 493005; active = well fitted inhibition curve with a large enough effect in the main read-out, with a control signal flat, not every such curve was filed as active; inconclusive = small, poorly fitted or top-dose-only effect, or effect the other way, or a change in a side signal; inactive = no such curve, though single readings can be large or run the other way; also: % of control where 0% means no effect
# Target sequence (Q99816 whole entry, looked up): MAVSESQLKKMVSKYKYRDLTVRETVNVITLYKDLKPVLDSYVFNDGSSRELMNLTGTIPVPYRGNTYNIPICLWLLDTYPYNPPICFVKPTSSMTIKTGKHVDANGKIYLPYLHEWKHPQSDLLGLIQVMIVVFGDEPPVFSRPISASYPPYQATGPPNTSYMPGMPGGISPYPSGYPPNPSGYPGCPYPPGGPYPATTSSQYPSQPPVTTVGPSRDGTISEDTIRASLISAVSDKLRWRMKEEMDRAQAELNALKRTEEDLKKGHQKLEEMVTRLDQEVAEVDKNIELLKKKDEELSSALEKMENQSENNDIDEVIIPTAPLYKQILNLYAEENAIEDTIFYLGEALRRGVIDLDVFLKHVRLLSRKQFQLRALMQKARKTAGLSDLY
#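 Compounds were pin-transferred onto Tsg101 binding domain (10 uM final) in HEPES pH 7.5 buffer, then FITC-PTAP peptide was added at 50 nM final. After 20 min at RT, polarization reported peptide displacement across a qHTS concentration series.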
# PINK1 modulator – modulators of PINK1 expression; PINK1 immunofluorescence, high-content cytometry, 24 h; Potency, µM (highest dose often 76.6 µM), without a hit: top-dose activation (PINK1 increase), usual class: activators; hit rate 0.2% among 410,000; AID 624263; active = well fitted activation curve with a large enough effect; inconclusive = small, poorly fitted or top-dose-only effect; cell line not stated here; also: % of control where 0% means no effect; nearly all actives have a fitted effect of over 65% in size
#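 Readout is PINK1 immunofluorescence, quantified alongside mitochondrial, cell and nuclear markers by laser-scanning microplate cytometry. Cells from a stable line were exposed to compound titrations (5 concentrations) for 24 hours, with CCCP controls.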
# SW480 rerep – DNA re-replication induction in SW480 cells. SW480 DNA re-replication, Hoechst DNA content imaging, 48 h. Potency, µM (titrated, usually from 46.1 µM), inactives show at the highest dose re-replication activation, hits mostly activators. hit rate 1.8% among 340,000; also: % of control where 0% means no effect; nearly all actives have a fitted effect of over 55% in size
#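 Image-based read-out: total Hoechst fluorescence of nuclei (405 nm excitation, 500-530 nm emission), with hits raising the fraction of high-intensity nuclei. SW480 colon cells incubated 48 hr with compounds at 37 C.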
# MCF10A rerep – DNA re-replication induction in MCF 10a cells; MCF 10A DNA re-replication, Hoechst nuclear intensity, 48 h; Potency, µM (series often up to 46.1 µM), without a hit: at the top dose activity, positive = re-replication, usual class: activators; hit rate 2.9% among 350,000; AID 624296; also: % of control where 0% means no effect; nearly all actives have a fitted effect of over 50% in size
# KB-V1 MDR tox – kills drug-selected multidrug resistant KB-V1 cells; KB-V1 MDR cells viability, CellTiter-Glo, 72 h; Potency, µM (top dose mostly 46.1 µM), most hits filed as cytotoxic; hit rate 3.4% among 400,000; AID 1347076; also: % is scaled to controls: 0 for no effect and ±100 for the full control effect; nearly all actives have a fitted effect of over 60% in size
#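 qHTS viability screen in drug-selected KB-V1 MDR cells: 72 h compound treatment at 37 degrees C, ATP luminescence end point.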
# KB-3-1 cytotox – kills parental KB-3-1 adenocarcinoma cells; KB-3-1 viability, CellTiter-Glo ATP luminescence, 72 h; hit rate 1.4% among 400,000; Potency, µM (series often up to 46.1 µM), most hits filed as cytotoxic; also: % is scaled to controls: 0 for no effect and ±100 for the full control effect; nearly all actives have a fitted effect of over 60% in size
#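 Luminescent ATP read-out (CellTiter-Glo) measures survival of drug-naive KB-3-1 cells after 72 h compound exposure at 37 °C. Titration series was screened from lowest to highest concentration, with DMSO vehicle plates as background controls.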
# Numbers without * were called inactive; i = inactive; u = inconclusive; x = no result given; ! = not active in a repeat; [ ] = remark or other dose. This is a sample that favours compounds with a hit; in the whole collection about 6.8% have one here. Unless noted, calls follow the shape of the dose curve; as a rule, active = well fitted curve in the direction sought with a large enough effect; inconclusive = small, poorly fitted or top-dose-only effect, or another doubt; inactive = no such curve, though single readings can be large; an effect the other way counts as inactive or inconclusive. Potency is read from the fitted curve at half-maximal effect.
SMILES,TSG101-PTAP inh,PINK1 modulator,SW480 rerep,MCF10A rerep,KB-V1 MDR tox,KB-3-1 cytotox
CC(=O)Nc1cccc(NC(=O)c2c(-c3ccccc3Cl)noc2C)c1,-6%,x,0%,u,16µM*,i
COc1cc(C(=O)NCc2ccc3c(c2)CCN3C(=O)c2ccc(Cl)cc2)cc(OC)c1OC,x,4%,x,x,i,i
Cc1cccc(C2=NN(c3ccccc3)[C@@H](C(=O)N3CCOC3=O)[C@@H]2C)c1,-3%,1%,-25%,16%,i,i
COc1ccc(OC)c(C(=O)N(Cc2cc3cccc(C)c3nc2N2CCC(O)CC2)C2CC2)c1,x,1%,x,x,x,x
COc1cccc(CNc2ncc(C(=O)Nc3cc(OC)c(OC)c(OC)c3)c(C)n2)c1,2%,6%,u,u,i,8.2µM*
c1ccc(CNc2ncnc3sc4c(c23)CCCC4)nc1,-5%,3%,-1%,6%,8.2µM*,i
Cc1cccc2nc(CSc3nnc(N)s3)cn12,-2%,1%,-5%,19%,i,i
COc1ccc(NC(=O)c2ccc(C(=O)Nc3ccc(OC)cc3OC)cc2)c(OC)c1,-6%,19%,5.2µM*,-7%,i,i
CC1=C(C(=O)N(C(C)C)C(C)C)CC(CC(=O)NC(c2ccccc2)c2ccccc2)C(=O)N1CCC1=CCCCC1 (centres undefined),x,16%,x,x,u,u
CCn1ncc(C2=NOC(C(=O)NCC(C)C)C2)c1C (centres undefined),-7%,-1%,-3%,0%,i,i
CCOc1cc(C(=O)NCC(c2ccc(N(C)C)cc2)N2CCOCC2)cc(OCC)c1OCC (centres undefined),x,-2%,x,x,i,i
CCOC(=O)CN(C(=O)CNC(=O)c1cccs1)C(C(=O)NC1CCCCC1)c1cccs1 (centres undefined),-7%,-3%,-3%,0%,21µM*,i
Cc1ccc2nc(N3CCN(C(=O)c4ccccc4F)CC3)c(C#N)cc2c1,0%,0%,26%,12µM*,i,i
CCc1ccc(NC(=O)C2CCCN(S(=O)(=O)c3ccc4c(c3)CCCN4C(C)=O)C2)cc1 (centres undefined),-7%,-1%,2%,-1%,i,i
O=C(NCCN1C(=O)S/C(=C\c2ccc(Cl)cc2)C1=O)c1ccc(F)c(S(=O)(=O)N2CCOCC2)c1,2%,u,-1%,2%,i,i
COc1cccc(C(=O)Nc2ccc3c(c2)CCCN3C(=O)c2cccs2)c1OC,-5%,-1%,-26%,18%,u,9.2µM*!
CC1CCc2cc(F)ccc2N1C(=O)CSc1nnc2c(n1)[nH]c1ccccc12 (centres undefined),1%,1%,2%,u,16µM*,i
COC(=O)C1CCN(Cc2ccc3c(c2)CN(C(=O)c2cc(C4CC4)on2)CCO3)CC1,x,0%,x,x,x,x
CCN(CC)S(=O)(=O)c1ccc(N/N=C/c2cc(OC)c(OC)cc2OC)nc1,-4%,u,u,u,i,i
Cn1c(=O)c(NC2CCCCC2)c2c3c(cccc31)C(=O)c1ccccc1-2,u,15%,23µM*,3.7µM*,i,i
COc1cc(-c2nnc(SCC(=O)N3CCCc4ccccc43)o2)cc(OC)c1OC,x,2%,x,x,2.6µM*,i
O=C(c1ccc([N+](=O)[O-])cc1)N1c2ncnn2C2(CCCCC2)[C@@H]2CCCC[C@@H]21,x,-1%,x,x,i,i
O=C(Nc1cccc(S(=O)(=O)N2CCCCC2)c1)Nc1ccc(Cl)cc1Cl,-2%,u,u,7.3µM*,u,u
